Screens deposited in PubChem BioAssay by National Center for Advancing Translational Sciences (NCATS).
IL1B secr inh: qHTS for Inhibitors of Inflammasome Signaling: IL-1-beta AlphaLISA Primary Screen. 360,000 compounds, 4.7% hits. THP-1 LPS/ATP IL-1B secretion, AlphaLISA, 16 h; stronger effect = lower value. activity change, % at 57.5 µM; in the data active means activity change below about -50%; inconclusive means mostly about -30% to -49%
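THP-1 cells pretreated 1 hr with compounds (up to 57.5 uM final), then stimulated with LPS (250 ng/mL final) plus ATP (1.25 mM final); secreted IL-1B measured by AlphaLISA after 16 hr, decreased signal indicating inhibition.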
TDP1 cell CPT: qHTS for Inhibitors of human tyrosyl-DNA phosphodiesterase 1 (TDP1): qHTS in cells in presence of CPT. 420,000 compounds, 12% hits. chicken DT40 Tdp1-/-;hTDP1 cells + 20 nM CPT, ATP luminescence, 48 h. Potency, µM (top dose mostly 46.2 µM), for the others: at the highest dose activity change, negative = growth inhibition, usual class: inhibitors; further: potency means the concentration at half of the fitted maximal effect; nearly all actives have a fitted effect of over 55% in size
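Cell growth measured by CellTiter-Glo luminescence after a minimum 48 h, 37 C compound exposure with 20 nM CPT in Tdp1-knockout DT40 cells stably expressing hTDP1, seeded 400/well; qHTS titration format.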
HT1080-NT tox: qHTS for induction of synthetic lethality in tumor cells producing 2HG: qHTS for the HT-1080-NT fibrosarcoma cell line | HT-1080-NT fibrosarcoma viability, CellTiter-Glo ATP luminescence, 48 h | Potency, µM (doses to about 46.1 µM), for inactives: at the top dose activity, negative = less viability, usual class: cytotoxic | 360,000 compounds, 1.6% hits;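 further: NT is the 2HG producing partner of a matched IDH1 knockdown line; potency means the concentration at half of the fitted maximal effect; 0% = DMSO-treated cells and -100% = media-only wells without cells; nearly all actives have a fitted effect of over 55% in size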
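HT-1080-NT; 750 cells/well; 5% FBS RPMI; 48 h compound, 37 degrees C; CellTiter-Glo luminescence; curve fitting and curve-class assignment.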
DT40 TDP1 no CPT: qHTS for Inhibitors of human tyrosyl-DNA phosphodiesterase 1 (TDP1): qHTS in cells in absence of CPT. 420,000 compounds, 15% hits. DT40 Tdp1-/- hTDP1 cells, no CPT, ATP luminescence, 48 h. Potency, µM (series often up to 46.2 µM), without a hit: at the highest dose activity change, negative = growth inhibition, usual class: inhibitors. AID 686978, 2013; further: potency means the concentration at half of the fitted maximal effect; nearly all actives have a fitted effect of over 55% in size
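Camptothecin absent (DMSO only). Human TDP1-complemented DT40 knockout cells, 400 cells/well, 37 °C for minimum 48 hr; ATP measured via CellTiter-Glo, 30 min dark incubation, luminescence.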
HT1080 IDH1KD tx: qHTS for induction of synthetic lethality in tumor cells producing 2HG: qHTS for the HT-1080-IDH1KD cell line; HT-1080 IDH1 knockdown viability, ATP luminescence, 48 h; Potency, µM (series often up to 46.1 µM), for inactives: top-dose activity, negative = toxicity, usual class: cytotoxic; 360,000 compounds, 2% hits;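 further: potency means the concentration at half of the fitted maximal effect; 0% = DMSO wells and -100% = cell-free medium wells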
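Knockdown cells (IDH1KD HT-1080) received compounds 2 h after plating at 750 cells/well and were kept 48 h at 37 °C in 5% FBS RPMI. A CellTiter-Glo luminescence read gave % activity for curve fitting.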
Active calls of the source: *; i = inactive; ? = inconclusive; . = no result shown; ! = a repeat was not active. The list is not random: actives were taken first. Their share in the collection is about 19%. Unless noted, the call rests on the fitted dose curve; in most records, active means well fitted curve in the direction sought with a large enough effect; inconclusive means small, poorly fitted or top-dose-only effect, or another doubt; inactive means no such curve, though single readings can be large; an effect the other way counts as inactive or inconclusive. Unless noted, on the % scale 0 is the no-effect control and ±100 the full control effect.

SMILES	IL1B secr inh	TDP1 cell CPT	HT1080-NT tox	DT40 TDP1 no CPT	HT1080 IDH1KD tx
COc1cc2nc(/C=C/c3cc(OC)c(OC)c(OC)c3)sc2cc1SC	-26	5.8µM*	?	5.8µM*	?
O=C(N/N=C\c1cccc([N+](=O)[O-])c1O)C1COc2ccccc2O1 (configuration not stated)	85	5.2µM*	?	5.2µM*	?
CSc1ccc(CNCCCSc2ncccn2)cc1	-68*	?	-7%	-22%	-16%
COc1cccc(NC(=O)CN(C)C(=O)c2ccc(-c3ccccc3Cl)o2)c1	i	?	-1%	?	-9%
CCn1c(SCC(=O)Nc2nncs2)nnc1-c1ccco1	15	2%	20%	0%	10%
COc1ccc(-c2oc(=O)c3cc(OC)c(OC)cc3c2C#CCCO)cc1	0	?	-1%	21µM*	-7%
COC(=O)c1sccc1NC(=O)c1cccc(F)c1	14	-15%	1%	-8%	-5%
CCOc1cc(/C=C2\C(=O)N(CCc3ccc(OC)c(OC)c3)C(C)=C2C(=O)OC)ccc1O	?	?	0%	23µM*	4%
COc1ccc(C)cc1NC(=O)CSc1ccc(-c2ccccn2)nn1	i	?	-14%	21µM*	?
C[C@@]12C(=O)N(c3ccc(C(F)(F)F)cc3)C(=O)N1[C@@H]1c3ccccc3OC[C@@H]1[C@H]2c1ccccc1	0	7.3µM*	8%	10µM*	2%
C/C=C/c1ccc(Oc2nnnn2-c2ccc(C(N)=O)cc2)c(OC)c1	9	15µM*	-3%	21µM*	-12%
Nc1ccc(C(=O)N(CCO)CCO)cc1	0	8%	0%	7%	3%
CCc1ccc(S(=O)(=O)c2nnn3c2nc(NCCC(C)C)c2cc(Cl)ccc23)cc1	.	?	.	21µM*	.
CCOC(=O)CC(NC(=O)CCc1c(C)nc2ncnn2c1C)c1ccc(C)cc1 (configuration not stated)	15	6%	1%	-16%	7%
CCOC(=O)c1sc(NC(=O)C(CC)OC(=O)c2ccco2)nc1C (configuration not stated)	-84*	-11%	-4%	-17%	2%
CC(=O)c1cc(OC(=O)N2CCOCC2)ccc1OC(=O)N1CCOCC1	23	-2%	15%	22%	6%
O=c1c(Cc2c(F)cccc2Cl)c(O)ccn1C1CC1	12	-1%	22%	2%	4%
CCOC(=O)c1ccc(NC(=O)N2C3CCCC2CC(NC(C)=O)C3)cc1 (configuration not stated)	29	7%	-14%	-1%	6%
COc1cc(NC(=O)c2nnn(Cc3ccc(F)cc3)c2N)cc(OC)c1	.	?	.	-25%	.
COC(=O)N1CCCCC1c1cc(C(=O)Nc2ccccc2Cl)no1 (configuration not stated)	0	?	?	?	2%
COc1ccc(/C=C(/C#N)C(=O)NC2CCCCC2)cc1Br	-14	?	17%	?	14%
CN1CCN(CCCN2c3ccccc3Sc3ccc(Cl)cc32)CC1	-64*!	4.6µM*!	15µM*!	21µM*	21µM*!
CC(=O)c1ccc(S(=O)(=O)N2CCN(c3nc(-c4cccnc4)nc4ccccc34)CC2)cc1	-13	21µM*	4%	?	-4%
Cc1ccc(S(=O)(=O)N2c3ccccc3CC2C)cc1 (configuration not stated)	-3	?	?	?	?
COc1ccc(O)c(-c2nc(N)nc(N)n2)c1	-98*	16µM*	-13%	18µM*	-10%
COCCNc1nc(Oc2cccc(NC(C)=O)c2)c2sccc2n1	26	?	-2%	-23%	-5%
Cc1cc(C)c2nc(N3CCN(C(=O)c4ccco4)CC3)sc2c1	-29	-3%	19%	-3%	?
O=C1NC(=Nc2cccnc2)S/C1=C/c1ccc(F)cc1	13	2.9µM*	?	3.3µM*	?
CCc1nc2ccc(C(=O)NCCC(C)C)cn2c1N(CC)CCOC	40	?	17%	21µM*	22%
CC(=O)N1c2ccc(C)cc2Sc2c1ccc1ccccc21	17	-17%	?	?	-25%
